Bioassay records (PubChem BioAssay)
TIM10 inh = inhibits growth of TIM10 yeast strain; inhibition, % at 10 µM; S. cerevisiae TIM10 strain growth, BacTiter-Glo luminescence, 24 h; 330,000 tested, 1.4% active;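 active = inhibition of 40% or more at the single tested concentration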;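 note: wild-type TIM10 isogenic control strain grown at permissive 25 °C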
NALP1 yeast inh = inhibitors of NALP1 inflammasome in yeast | S. cerevisiae NALP1/ASC/caspase-1 growth, X-gal OD620, 72 h | inhibition, % at 10 µM | 280,000 tested, 0.61% active; in the data active = inhibition mostly above about 24%, no sharp cut-off; inactive = mostly below about 32%
NLRP3 yeast inh = blocks the NALP3 inflammasome reconstituted in yeast | AID 2825 | Yeast reconstituted NLRP3/ASC/caspase-1, beta-gal luminescence, 24 h | 330,000 tested, 0.39% active | inhibition, % at 10 µM;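 active = inhibition of 50% or more; inactive = inhibition below 50%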;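 note: plate controls were induced DMSO wells for no effect and uninduced yeast grown without galactose for full effect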
tim10-1 inh = inhibits growth of tim10-1 mutant yeast | S. cerevisiae tim10-1 ts strain growth, BacTiter-Glo, 24 h | inhibition, % at 20 µM | 330,000 tested, 2.2% active;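 active = inhibition of at least 40%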;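 note: mutant grown at 25 °C; 0% = DMSO wells with yeast and 100% = wells holding no yeast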
SKKanGAS inh = blocks kanamycin growth of S. pyogenes SKKanGAS strain. BacTiter-Glo, 6 h. inhibition, % at 7.5 µM. 300,000 tested, 1.3% active. AID 1662;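 active = mean replicate score, as percent of positive control median, at least 50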;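 note: strain carries kanamycin resistance gene driven by streptokinase promoter and grows in 40 µg/ml kanamycin; loss of luminescence reflects streptokinase promoter inhibition or plain growth inhibition; 0% = median of DMSO wells and 100% = positive control at its reference dose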
tim23-1 inh = growth inhibitors of tim23-1 mutant yeast; AID 463212; S. cerevisiae tim23-1 growth, BacTiter-Glo luminescence, 24 h; 330,000 tested, 1.3% active; inhibition, % at 20 µM;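 active = growth inhibition of the mutant yeast at or above 50%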;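 note: temperature-sensitive mutant grown at 25 °C; plate controls were DMSO-treated mutant yeast for no effect and medium wells lacking yeast for full effect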
tim10-1 conf = tim10-1 yeast growth inhibition, confirmed; shares compounds with tim10-1 inh; 7,400 tested, 56% active; S. cerevisiae tim10-1 ts strain growth, BacTiter-Glo, 24 h; inhibition, % at 20 µM;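 active = inhibition of yeast growth at or above a set limit in either of two repeat tests at 20 µM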;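 note: tim10-1 mutant grown at permissive 25 °C to find synthetic lethal compounds; 0% = DMSO yeast wells and 100% = medium wells without yeast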
TIM10 conf = TIM10 yeast growth inhibition, confirmed; shares compounds with TIM10 inh; S. cerevisiae tim10 strain growth, BacTiter-Glo luminescence, 24 h; inhibition, % at 10 µM; 4,600 tested, 63% active;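 active = inhibition of yeast growth at or above a set limit in either of two replicates at 10 µM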;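 note: this counterscreen used the strain with wild-type TIM10; 0% = yeast with DMSO and 100% = medium wells lacking yeast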
tim23-1 confirm = tim23-1 yeast growth inhibition, confirmed. shares compounds with tim23-1 inh. S. cerevisiae tim23-1 growth, BacTiter-Glo luminescence, 24 h. inhibition, % at 20 µM. 4,400 tested, 83% active. AID 463218;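 active = inhibition above about 39% in either of two replicate wells at 20 µM, limit read from the data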;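 note: temperature-sensitive tim23-1 mutant grown at 25 °C; 0% = DMSO wells with yeast and 100% = medium wells without yeast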
* marks the source's active call; other numbers are inactive results; ? = inconclusive; . = not tested or not shown. This is a sample that favours compounds with a hit; in the whole collection about 4.9% have one here.

SMILES | TIM10 inh | NALP1 yeast inh | NLRP3 yeast inh | tim10-1 inh | SKKanGAS inh | tim23-1 inh | tim10-1 conf | TIM10 conf | tim23-1 confirm
CC(=O)Nc1ccc(S(=O)(=O)NCCN2CCNC2=O)cc1Cl | 6 | 32 | 18 | 20 | -19 | 22 | . | . | .
CCN(CC)CCCNc1cc(C)nc2cc(-c3cccs3)nn12 | 12 | -7 | 14 | 2 | -3 | 2 | . | . | .
Nc1c(N(Cc2ccco2)C(=O)c2cccc(Cl)c2)c(=O)[nH]c(=O)n1Cc1ccccc1 | -1 | . | 20 | 2 | . | 4 | . | . | .
Cc1cccc(/C(N)=N/OC(=O)CCC2CCCCC2)c1 | 62* | 22 | -20 | 50* | 1 | 64* | 56* | 75* | 72*
N#C/C(=C\c1ccccc1)C(=O)N(c1ccccn1)C1CCCCC1 | 58* | 46 | 29 | 49* | 2 | 71* | 70* | 67* | 58*
Cn1c(O)c(/C=C2\C=NN=C2c2ccccc2)sc1=S | 42* | 4 | 24 | 57* | 0 | 65* | 42* | 42* | 57*
CSc1cccc(NS(=O)(=O)c2cn(C)cn2)c1 | 0 | 20 | 7 | -3 | 5 | -1 | . | . | .
O=C(NC(=S)NCCc1ccccc1)c1ccco1 | 48* | -9 | -6 | 42* | 3 | 56* | 26 | -15 | 48*
COC(=O)C1=C(C(=O)OC)[C@@H]2N(C)c3ccccc3[C@@]23C[C@@H](CO)N=C3N1 | 4 | . | -10 | 3 | 2 | 4 | . | . | .
Cc1ccc2cc(/C=C/C(=O)c3ccco3)c(Cl)nc2c1 | 61* | . | 31 | 54* | -12 | 80* | 54* | 61* | 65*
CCn1c(/C=C/c2cc(Br)ccc2O)nc2ccccc2c1=O | 58* | 3 | 23 | 67* | -2 | 63* | 69* | 59* | 75*
O=C(CCC(=O)Nc1ccc(Cl)cc1Cl)N/N=C/c1ccc([N+](=O)[O-])o1 | 45* | -11 | 15 | 64* | 17 | 92* | 43* | 51* | 88*
CC(C)(C)C(=O)Nc1ccc(C(=O)OC2CCCCC2)cc1 | 39 | 8 | 25 | 41* | -1 | 50* | 28 | . | 42*
CC(=O)c1c(-c2ccc(Cl)cc2)c2ccccc2[nH]c1=O | 17 | 13 | 24 | 2 | -10 | -12 | . | . | .
Cc1ccc(-c2cc3nc(C)cc(NCc4ccco4)n3n2)cc1 | 29 | -5 | 22 | 41* | 14 | 58* | 38* | . | 55*
Fc1cccc(-n2cc(-c3ccccc3)c3c(=S)nc[nH]c32)c1 | 36 | -7 | 8 | 40* | 84* | 55* | 32* | . | 48*
CC/C(=N\NC(=S)Nc1ccc(OC)cc1)c1ccc(OC(F)F)cc1 | 34 | 21 | 25 | 54* | -11 | 53* | 46* | . | 43*
CC(=O)c1ccccc1NC(=O)COC(=O)/C(=C/c1ccccc1)n1nnnc1C | 31 | 14 | 33 | 36 | -4 | 47 | . | . | .
NNC(=O)c1nc(-c2ccccc2)cc(-c2ccccc2)n1 | 20 | 1 | 16 | 42* | 11 | 63* | 10 | . | 67*
O=Cc1ccc(OCc2cccc(C(F)(F)F)c2)cc1O | 14 | 13 | -1 | 45* | . | 57* | 48* | . | 42*
Cc1ccc(C(=O)CSC2=C(C#N)C(c3ccco3)C3=C(CCCC3=O)N2)cc1 (configuration not stated) | 22 | 10 | 15 | 38 | 9 | 41 | . | . | .
CC1CCc2[nH]c3ccc(C(=O)N4CCCC(C(F)(F)F)C4)cc3c2C1 (configuration not stated) | 25 | . | -3 | 42* | 1 | 68* | 30 | . | 55*
Cc1cccc(/C=N/NC(=O)c2ccc3c(c2)OCCO3)c1O | 65* | 8 | 39 | 50* | 91* | 63* | 46* | 68* | 76*
S=C(Nc1ccc2nsnc2c1)NC1CCCCC1 | 54* | 17 | 9 | 53* | 3 | 53* | 33* | 22 | 57*
CCC(C)N=CC1=C(O)CC(c2ccccc2)CC1=O (configuration not stated) | -10 | 13 | 1 | 9 | -4 | 6 | . | . | .
SMILES | TIM10 inh | NALP1 yeast inh | NLRP3 yeast inh | tim10-1 inh | SKKanGAS inh | tim23-1 inh | tim10-1 conf | TIM10 conf | tim23-1 confirm
COC(=O)c1cc(=O)n(-c2ccc(F)cc2)c(=Nc2ccc(F)cc2)s1 | 54* | 46 | -8 | 56* | -5 | 67* | 57* | 55* | 44*
CCSC1=C(C#N)C(c2ccc(C)o2)CC(=O)N1 (configuration not stated) | 6 | 20 | -14 | 4 | -9 | 41 | . | . | .
CC(OC(=O)c1cccc(S(=O)(=O)N(C)C)c1)C(=O)NCc1ccc2c(c1)OCO2 (configuration not stated) | 2 | . | 11 | 24 | -1 | 14 | . | . | .
Cc1cc(C)c(NC(=O)CN2CCC(NC(=O)NC3CCCCC3)CC2)c(C)c1 | 5 | -8 | 9 | 12 | -5 | 1 | . | . | .
CC(C)N(CC(=O)Nc1ccc(Cl)cc1C(F)(F)F)C(=O)CCl | 67* | 5 | 12 | 47* | -2 | 55* | 59* | 56* | 54*
O=C(Nc1ccc(N2CCN(C(=O)c3cccs3)CC2)cc1)c1ccccc1Cl | 15 | -3 | 18 | 19 | 1 | 6 | . | . | .
CC1=CC(=O)C=C(C)C1=NOc1ccc([N+](=O)[O-])cc1 | 47* | -7 | -33 | 62* | 0 | 57* | 65* | 38* | 69*
O=C(NCCSCc1ccco1)Nc1cc(Cl)cc(Cl)c1 | 34 | . | 15 | 46* | 7 | 54* | 35* | . | 56*
COc1cccc(NC(=O)CN2CCN(C(=O)c3ccco3)CC2)c1 | 5 | 10 | 9 | -6 | 4 | -4 | . | . | .
COc1cccc(NC(=O)COc2ccc3c(c2)CCC3)c1 | 9 | 20 | 28 | -35 | 9 | 18 | . | . | .
Cc1ccc(C)c(NC(=O)CN(C)C(=O)c2ccc(S(=O)(=O)N3CCCCCC3)cc2)c1 | 14 | . | 11 | -1 | . | 15 | . | . | .
CCn1c(C)nc2cc(-c3nc4n(n3)Cc3ccccc3-4)ccc21 | 54* | -9 | 10 | 60* | 65* | 65* | 51* | 49* | 68*
Cc1cnc(C(=O)OCC(=O)NC(C)c2ccccc2)cn1 (configuration not stated) | -2 | . | -5 | 5 | . | 15 | . | . | .
CCCNC(=O)C(Cc1cccc(C#N)c1)NC(=O)c1ccc(C#N)cc1 (configuration not stated) | 0 | . | 23 | 2 | . | 7 | . | . | .
Fc1ccc(Cn2cccc2C2=NC(c3ccccc3)CO2)cc1 (configuration not stated) | 14 | 27 | 16 | 35 | ? | 9 | . | . | .
C/C(CC(=O)Nc1ccc(C)c(Cl)c1)=N\NC(=O)c1ccccn1 | -18 | -4 | 17 | 18 | -23 | 28 | . | . | .
